Activity calls are given as the source filed them. Rule for the calls: active = hit-call score of the fitted dose curve at least 0.9, where 1 is the maximum; inactive = score below 0.9.

The experiment is described as follows: ATG_M_61_CIS: Attagene CIS-FACTORIAL HepG2 Assay for M61 Transcription Factor (Internal Marker) (AID 2282937). The note with it: HepG2 Attagene CIS-FACTORIAL M61 internal marker reporter; actives raise or lower the signal. In short, it runs like this:
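Readout is reporter mRNA by RT-PCR, fluorescent primer extension and capillary electrophoresis, with gain or loss fitted relative to DMSO. Transfected HepG2 cells carrying endogenous-TF-driven cis reporters were exposed to chemicals for 24 hours.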
For the compound `ClC(Cl)(Cl)c1ccccc1`, the compound was classed as inactive.
As to `CCN(CC)c1ccccc1`, the outcome was inactive.
To `CCCCN(CCCC)SN(C)C(=O)Oc1cccc2c1OC(C)(C)C2` belongs “inactive”; to `CCOP(=S)(OCC)SCSCC`, “inactive”; to `CC(Cc1ccc(OCC(=O)O)cc1)NCC(O)c1csc(C(F)(F)F)n1` (stereo unspecified), “inactive”.
In the case of `CCC(C)(C)c1ccc(O)cc1`, the compound was classed as inactive.
`O=P(Oc1ccccc1)(Oc1ccccc1)Oc1ccccc1`: the result was inactive.
Take `Nc1ccc(Cl)cc1`: the compound was called inactive.
`CCCCN(CCCC)N=O`: the compound was called inactive.
To `CCC1(c2ccccc2)C(=O)N=C(O)NC1=O` (stereo unspecified) belongs “inactive”.
As to `CC(C)(C)OOC(C)(C)C`, the compound was classed as inactive.
As to `Nc1ccc(Sc2ccc(N)cc2)cc1`, the result was inactive.
Turning to `c1ccc(OP(Oc2ccccc2)Oc2ccccc2)cc1`, the call was inactive.
Take `CC(Cl)(Cl)C(=O)O`: the compound was called inactive.
On to `O=C(O)C1C(C(=O)O)C2(Cl)C(Cl)=C(Cl)C1(Cl)C2(Cl)Cl` (stereo unspecified), for which the outcome was inactive.
To `CCCCc1ccccc1` belongs “inactive”.

For the origin of these results see PubChem BioAssay (EPA / NIEHS).
